Results on 40 compounds are retold here after PubChem BioAssay (NCATS).

Molecules are shown by their SMILES. Where “and” joins values, the source holds several entries; their conditions need not be identical. Equal values may be shown once. The source holds several records for some structures; these can differ, active in one and inactive in another. Calls of active or inactive are those of the source.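 Rule for the calls: active = compounds whose dose series gives a full or clear partial fitted curve of increased nuclear translocation; inconclusive = weak partial curve or effect only at the top dose; inactive = no dose-dependent translocation response.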
Potency is the fitted concentration of half-maximal effect.

Sequence of Glucocorticoid receptor (Homo sapiens) (P04150 whole entry, looked up): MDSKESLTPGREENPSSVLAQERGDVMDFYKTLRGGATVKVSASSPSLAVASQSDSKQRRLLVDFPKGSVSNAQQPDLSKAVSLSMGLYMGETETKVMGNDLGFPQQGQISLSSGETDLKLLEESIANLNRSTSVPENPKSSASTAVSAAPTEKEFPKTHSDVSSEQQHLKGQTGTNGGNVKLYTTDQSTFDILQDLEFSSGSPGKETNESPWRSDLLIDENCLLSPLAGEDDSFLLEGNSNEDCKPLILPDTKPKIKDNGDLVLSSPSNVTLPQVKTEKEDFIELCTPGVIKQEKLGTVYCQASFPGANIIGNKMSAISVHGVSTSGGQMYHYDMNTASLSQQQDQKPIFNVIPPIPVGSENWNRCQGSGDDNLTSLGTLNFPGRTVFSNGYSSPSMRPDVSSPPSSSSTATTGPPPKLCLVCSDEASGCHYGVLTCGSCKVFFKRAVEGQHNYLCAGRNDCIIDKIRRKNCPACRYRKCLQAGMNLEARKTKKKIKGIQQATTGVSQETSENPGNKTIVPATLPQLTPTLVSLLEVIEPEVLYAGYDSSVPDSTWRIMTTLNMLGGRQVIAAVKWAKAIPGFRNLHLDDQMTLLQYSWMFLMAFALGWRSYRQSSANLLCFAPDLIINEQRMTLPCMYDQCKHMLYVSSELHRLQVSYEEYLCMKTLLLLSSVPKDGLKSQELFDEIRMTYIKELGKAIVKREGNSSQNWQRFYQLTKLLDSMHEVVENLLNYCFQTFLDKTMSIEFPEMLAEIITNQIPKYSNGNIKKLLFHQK

This test addresses Glucocorticoid receptor (Homo sapiens) (UniProt P04150). Kind of test: GR-GFP Redistribution (AID 450). As to conditions: U2OS GR-GFP nuclear translocation, laser cytometry, 2 h. The source says: NIH Molecular Libraries Screening Centers Network [MLSCN]
NIH Chemical Genomics Center [NCGC]
The glucocorticoid receptor (GR) Redistribution assay (BioImage) enables the visualization of GR cytoplasmic to nuclear translocation by the use of a GR-GFP fusion. GR is normally cytosolic, however ligands such as dexamethasone, cause nuclear translocation where the protein binds to response elements and interacts with various co-factors to modulate transcription. Because both functional agonists and antagonists can induce nuclear translocation, this assay can detect ligands regardless of their effects on gene expression. GR-GFP expressing U20S cells were used here. Dexamethasone was the positive control for translocation and data normalization. Detection of nuclear translocation was performed in 1536-well plates using the Acumen laser scanning plate cytometer (TTP LabTech). Validation of this assay and a detailed protocol have been described.
NCGC Assay Protocol Summary:
GR-GFP U2OS cells were maintained in DMEM with Glutamax and high glucose, 1% v/v penicillin-streptomycin, and 0.5 mg/mL Geneticin. For cell culture, 10% […] fetal bovine serum (FBS) was used (Invitrogen #26140-079). For cell plating 10% dextran, charcoal-stripped FBS (Hyclone SH30068.03) was used. U2OS cells were trypsin treated, suspended in medium, and passed through a 40 um basket filter. The cells were seeded at 600 cells/5 uL/well into clear-bottom black sided 1536-well plates and incubated for approximately 20 hrs, 37degC, 5%, CO2 in a tissue culture incubator. Twenty-three nL of compound was delivered by pin tool and the plates were incubated as above for 2 hrs. The compounds were tested as a 7-point titration ranging from 46 uM to 0.6 nM. The cells were fixed using the Kalypsys Washer/Dispenser station. The fixing protocol involved aspiration of the cell media, addition of 6 uL/well of PBS, aspiration of PBS, addition of 5uL/well of 100% methanol, aspiration of methanol, and addition of 3 uL/well PBS with 1.5 uM propidium iodide (PI). The plates were read by the Acumen Explorer using a 1 x 8 um scan of the whole well area. PI fluorescence triggered the collection of PI and GFP signals. A nuclei population was defined by a 10 to 100 um width and depth filter that eliminated small and large fluorescent particles. Two subpopulations of nuclei were then defined by peak intensity of GFP fluorescence to obtain translocated and untranslocated objects. The number of translocated objects was used for data normalization.
Keywords: NIH Roadmap, MLSCN, MLI, MLSMR, sOGT, qHTS, NCGC
With `Nc1nc2c(ncn2COC(CO)CO)c(=O)[nH]1`, the Potency is > 46 µM (inactive) and > 20.6 µM (inactive).
Then `CCOC(=O)Nc1ccc(NCc2ccc(F)cc2)nc1N`, with > 46 µM (inactive); and `Cn1c(=O)c2c(ncn2C)n(C)c1=O`, with > 46 µM (inactive); and `CCOC(=O)C(C)(C)Oc1ccc(Cl)cc1`, with > 46 µM (inactive).
Next, `COc1ccccc1N1CCN(CC(O)COc2cccc3ccccc23)CC1` (stereo not given): > 20.6 µM (inactive).
Then `Clc1ccc2c(c1)C(N1CCNCC1)=Nc1ccccc1O2`, with > 46 µM (inactive) and > 20.6 µM (inactive); and `CN1CCC(=C2c3ccccc3CC(=O)c3sccc32)CC1`, with > 46 µM (inactive) and > 20.6 µM (inactive).
For `CN(C)CCC=C1c2ccccc2C=Cc2ccccc21`, the Potency is > 46 µM (inactive) and > 20.6 µM (inactive).
Then `Clc1ccccc1C(c1ccccc1)(c1ccccc1)n1ccnc1`, with > 46 µM (inactive) and > 20.6 µM (inactive).
As for `O=c1[nH]cc(F)c(=O)[nH]1`, the Potency was > 46 µM (inactive).
Next, `CN1CCC(=C2c3ccccc3C=Cc3ccccc32)CC1`: > 46 µM (inactive) and > 20.6 µM (inactive); `COc1ccc2[nH]cc(CCNC(C)=O)c2c1`: > 46 µM (inactive) and > 20.6 µM (inactive); `NS(=O)(=O)c1cc2c(cc1Cl)NCNS2(=O)=O`: > 46 µM (inactive) and > 20.6 µM (inactive).
Then `CN1CCN(C2=Nc3cc(Cl)ccc3Nc3ccccc32)CC1`, with > 46 µM (inactive) and > 20.6 µM (inactive) and 2.68 µM (active).
`O=C(Nc1ccc([N+](=O)[O-])cc1Cl)c1cc(Cl)ccc1O`: the Potency was > 46 µM (inactive) and > 20.6 µM (inactive).
Then `CC[N+](CC)(CC)CCOc1cccc(OCC[N+](CC)(CC)CC)c1OCC[N+](CC)(CC)CC`, with > 46 µM (inactive) and > 20.6 µM (inactive); and `NCCCCCC(=O)O`, with > 46 µM (inactive) and > 20.6 µM (inactive).
Then `CN(C)C(=O)C(CCN1CCC(O)(c2ccc(Cl)cc2)CC1)(c1ccccc1)c1ccccc1`, with > 46 µM (inactive) and > 20.6 µM (inactive); and `CN(C)C(=N)N=C(N)N`, with > 20.6 µM (inactive).
Then `O=C(C1CCCCC1)N1CC(=O)N2CCc3ccccc3C2C1` (stereo not given), with > 20.6 µM (inactive).
As for `CCC1(c2ccccc2)C(=O)NCNC1=O`, the Potency was > 46 µM (inactive) and > 20.6 µM (inactive).
Then `CC(C)Cc1ccc(C(C)C(=O)O)cc1` (stereo not given), with > 20.6 µM (inactive); and `Cn1ccc2cc3c(cc21)CCN3C(=O)Nc1cccnc1`, with > 46 µM (inactive); and `CN(C)CCCN1c2ccccc2CCc2ccc(Cl)cc21`, with > 46 µM (inactive) and > 20.6 µM (inactive).
Turning to `CN1C(C(=O)Nc2ccccn2)=C(O)c2ccccc2S1(=O)=O`, the Potency is > 46 µM (inactive) and > 20.6 µM (inactive).
Regarding `Cc1cc(C(C)(C)C)c(O)c(C)c1CC1=NCCN1`, the Potency is > 46 µM (inactive) and > 20.6 µM (inactive).
Regarding `Cn1cnc2c1c(=O)[nH]c(=O)n2C`, the Potency is > 46 µM (inactive) and > 20.6 µM (inactive).
Next, `O=C1c2c(O)ccc(O)c2C(=O)c2c(NCCNCCO)ccc(NCCNCCO)c21`: > 46 µM (inactive) and > 20.6 µM (inactive).
As to `CC(COc1ccccc1)N(CCCl)Cc1ccccc1` (stereo not given), the Potency is > 20.6 µM (inactive).
Then `O=C(c1ccc(F)cc1)C1CCN(CCn2c(=O)[nH]c3ccccc3c2=O)CC1`, with > 46 µM (inactive) and > 20.6 µM (inactive); and `NCCS(=O)(=O)O`, with > 46 µM (inactive); and `COc1ccc(C2CNC(=O)C2)cc1OC1CCCC1` (stereo not given), with > 20.6 µM (inactive).
Next, `O=C1N(c2ccccc2)c2ccccc2C1(Cc1ccncc1)Cc1ccncc1`: > 46 µM (inactive).
In the case of `COc1nc(C)nc(Cl)c1NC1=NCCN1`, the Potency was > 46 µM (inactive) and > 20.6 µM (inactive).
Next, `NC12CC3CC(CC(C3)C1)C2`: > 46 µM (inactive) and > 20.6 µM (inactive).
On to `CN1CCN2c3ccccc3Cc3ccccc3C2C1` (stereo not given), for which the Potency is > 20.6 µM (inactive).
Next, `Cc1ccc(C(=O)Nc2ccc(S(=O)(=O)O)c3cc(S(=O)(=O)O)cc(S(=O)(=O)O)c23)cc1NC(=O)c1cccc(NC(=O)Nc2cccc(C(=O)Nc3cc(C(=O)Nc4ccc(S(=O)(=O)O)c5cc(S(=O)(=O)O)cc(S(=O)(=O)O)c45)ccc3C)c2)c1`: > 46 µM (inactive); `COc1ccc2c(c1)c(CC(=O)O)c(C)n2C(=O)c1ccc(Cl)cc1`: > 46 µM (inactive) and > 20.6 µM (inactive); `CC[C@@]1(O)C(=O)OCc2c1cc1n(c2=O)Cc2cc3c(CN(C)C)c(O)ccc3nc2-1`: > 46 µM (inactive).
Next, `COC(=O)Nc1nc2ccc(C(=O)c3cccs3)cc2[nH]1`: > 46 µM (inactive) and > 20.6 µM (inactive).
